In PubChem BioAssay AID1508600 (Functional Genomics Laboratory (NCATS/FGL), 2020) one finds z-score data, which are given here for 108 sequences.

The whole screen tested about 53,000 sequences, of which about 3,700 (7%) were called active. The full list was thinned out, with actives kept by preference. Unmarked numbers belong to inactive results.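 The calls were made as follows: active = gene knockdowns whose robust z-score for IL-1 alpha signal is at least 2 or at most -2, so actives lie on both sides; inactive = the rest.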

This test in a line: Components of the Cytosolic LPS Sensing Pathway: Gene Identification via Genome-wide siRNA Screen.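 Also: robust z of the log signal after scaling to non-targeting control siRNA wells of the plate.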 The note with it: RAW264.7 macrophages, IL-1a HTRF, actives lie on both sides, screened at 100 nM (by protocol), cells primed 5 h with Pam3CSK4 first. Summed up: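 RAW264.7 mouse macrophages reverse-transfected with single siRNAs (100 nM final) for 48h, primed with Pam3CSK4 for 5 hours, then transfected with LipidA for 24 hour. Supernatant IL-1a read by HTRF; values normalized to negative-control median, log-transformed robust z-scores.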
For orientation: Time-resolved FRET reads energy transfer from a long-lived donor to a nearby acceptor.
Regarding GCACUACCUGUAUUAAACUTT against Efhd2, the z-score was -0.652.

Turning to GCCGUAUGGCAGGUAUUUUTT against Tmem266, the z-score is 3.27 (active).

GGGUGCAUUUUAAAUACUATT against Spred2: the z-score was 0.73.

Consider GGCAAAUGGGAAGAAUUCCTT against Mep1b, for which the z-score is 0.228.

With GGGUGCCUAGCAGAUGAACTT against Sp110, the z-score was -0.912.

Regarding GCAACUGAACCUUCUGCUATT against Morn2, the z-score was -1.7.

For the sequence GGGUGAAAAGCAUUUCUGUTT against Actrt3, the z-score is 0.583.

As to “GGAUACUGGCAUGAAAUUGTT against Slc22a2”, the z-score was -0.888.

GGCACUCCUGAUGUUCUCUTT against Cyb561d2: the z-score was -2.96 (active).

Consider GGAUCAACUGGUGACACAGTT against Preb, for which the z-score was -0.00996.

Turning to GGGACAAUAAAACCAACACTT against Ulk4, the z-score was -1.04.

Consider GCUCAGUAAUCUGAGGCCATT against Lox, for which the z-score is -2.03 (active).

Turning to GCAUGAGAGGUUUCAGUAUTT against Rnf150, the z-score was 0.454.

In the case of GGUCGCUACAAGAUGACUUTT against Hapln4, the z-score is 0.289.

With CGAAUAGGGAGCCAUAAGATT against Tubb6, the z-score is 1.66.

For GGCCCAUGAUCCAUUUUGGTT against Prnp, the z-score was -2.07 (active).

Consider GGAACUGUUUCUCUUUCCUTT against Rad9a, for which the z-score is -1.45.

Take GCACUUUACGAGUAUGUAATT against Gnl1: the z-score was -1.74.

For the sequence GGAAACUGAAAAACAGAGUTT against Xbp1, the z-score was -0.957.

In the case of “GCCUUCUGGCAAGAAUCUUTT against Krtap9-3”, the z-score was 1.21.

As to GGAAGAGGAGAGGAAGAAGTT against Dync1i1, the z-score was 1.91.

Consider GCAAGCCCUGGAAGAAUUATT against Nat8, for which the z-score is 2.26 (active).

Regarding GGAGCAAAGCUAAAUGUUGTT against Far1, the z-score was -0.476.

Regarding GGAGGCAUACAUGACAAAATT against Cop1, the z-score is 0.953.

Take GGACUUUCUGAGUAAGAAUTT against Coa8: the z-score is -0.873.

Turning to GGUCAAUGCUGUUUUUGUUTT against Mxi1, the z-score is 2.41 (active).

Turning to GGAUUCAGAAAUCUGGAAATT against Nmnat3, the z-score is -0.199.

GGAUGCAUUUCUGAGCCACTT against Tacc2: the z-score is -1.62.

Turning to GGAAAAACUGAGAAAACUUTT against Lyrm1, the z-score was -2.41 (active).

Take CCUAAACCAGUCUUUUCUCTT against Cnep1r1: the z-score is 0.369.

Turning to GCAGCAAUCAGAUCAUGUATT against Platr26, the z-score is -0.694.

Take GGGAGGUGCAGAUAGGAUUTT against Csrp1: the z-score is 0.912.

With GGAACCACUGCUAGCCAGATT against Serpinb6a, the z-score is 0.491.

On to GGUGUGCCUAUGUUAUAGUTT against Slc13a5, for which the z-score is -0.982.

Consider GGUCUUGGAUGCAAACGAUTT against Pcdhga2, for which the z-score is 0.518.

Turning to GGUUGGAUUCCUGAUAUUATT against Moxd2, the z-score was -0.22.

Consider GCAGUUGACAUUUACUCUCTT against Nol10, for which the z-score was 2.36 (active).

GGAGAAAGGUGCUUCCGAUTT against Mrpl19: the z-score is 0.47.

Regarding GGCAAAGAUGAUGGAAAAATT against Srp68, the z-score was 0.307.

With CCUUCUAAACACUUGACUUTT against Ugt2b5, the z-score was 0.106.

Consider GGAUGUUUGGACAAUCUAUTT against Itga4, for which the z-score was 0.634.

Regarding GGGCUUCAUCAACUAUCUUTT against Spint1, the z-score is 1.03.

Turning to CCCAACUGACAUCUUCCUATT against Gzmb, the z-score is 2.86 (active).

GGUGAAAAGCAGCUAACAATT against Fam135a: the z-score was -1.6.

With CCGGAAAACAAAAUUGCUATT against Obp1a, the z-score was 0.492.

As to GGACACAACAAGUCUUAUGTT against Prg2, the z-score was -0.876.

For GGUCUUCAUGGUCAAAGUGTT against Fzd10, the z-score was 2.11 (active).

Consider GGCCAACAAGGAAAACAUCTT against Bcas2, for which the z-score is 1.33.

Consider CGUUAAUUGCCCUCAAAGATT against Spon1, for which the z-score is 1.03.

Take GGCCUUUUCUUCUUUUUGUTT against Mill1: the z-score is 0.653.

As for GCGCAAUAAGAUCUUCAUGTT against Ddx55, the z-score is 0.454.

On to CGAUAAAAGACCCAAAUUATT against Emx2, for which the z-score is 1.86.

Consider GCUAAGACACGAUAAACUUTT against Yes1, for which the z-score is 1.34.

As to GCUCAUUCUUACCAAUCUCTT against Vsig2, the z-score was -2.25 (active).

As for GGCUGUAAUUUUGAACAAUTT against Rnf17, the z-score is -1.42.

On to “GGCAUGGAUUGGUGAGAUUTT against 9330175E14Rik”, for which the z-score was -0.576.

Turning to GCCUAUGACUACCUCGAGUTT against Rhob, the z-score was -2.01 (active).

For the sequence GGAGAGUCCAUACCAGAACTT against C1qa, the z-score is 0.0536.

On to CCAGGAUUACAUCCGGACATT against Srbd1, for which the z-score was -0.379.

Turning to GGGAUAGCUGUCACCUUCUTT against Rad9a, the z-score is -0.742.

On to GCCUAAGCCUACCAAACGATT against Ints3, for which the z-score is 0.0965.

Take CCCGACCACGUGUUUAUUGTT against Tnfsf12: the z-score was -1.68.

Consider CCACAUGUCACAUCUUUUCTT against Mrpl47, for which the z-score is 0.16.

For GGUUCUAUAGGGCUCCGAATT against Tmem179b, the z-score is 4.23 (active).

Consider GGAGGAAAUGAAAACCUUUTT against Cep89, for which the z-score was -0.823.

Regarding GCGAAAGACGAUCAAAACCTT against Scn1a, the z-score is 0.841.

As for GGUCAAUGAACAGCACCGGTT against Igfbp2, the z-score is 0.723.

With “GGUGUUUAAGGAUGAACAATT against L3mbtl3”, the z-score was 0.104.

For the sequence CCAUUACAUCCAUUUGAUUTT against Cfap206, the z-score is 0.328.

As for CCAACAUCUAGAGAGUCUGTT against Olfr1031, the z-score was -1.36.

For GGCAUAGGACUAGAAGCAGTT against Rsrc2, the z-score is -1.54.

Take GGAGUAUGAAUGCUAUGUCTT against Fsd2: the z-score is -3.24 (active).

For CCAUUCUACACUUUUCCACTT against Krtap1-5, the z-score is -0.909.

For GGUCAGCAUUAUCAAGCCUTT against Hsd11b2, the z-score was 0.159.

Regarding GGCUCAUUUGCUGAGUGUGTT against Fscn2, the z-score is 1.68.

For the sequence GCUAGACUUCUUUGUGCGATT against Abhd8, the z-score was 0.656.

With CGACGUAUCCGUUCUAUAATT against Eif2s1, the z-score is -1.05.

GGGUGAGCAGUACAUUCAATT against Plekhg6: the z-score was 2.73 (active).

Consider CCAAGUCAGUGCUGUAAAGTT against F830104G03Rik, for which the z-score was -1.58.

For “GGACAAAUGGUAUUGUAGUTT against Coa5”, the z-score is -1.72.

In the case of GCUAUAGAUUGGCUUUAUGTT against Depdc1a, the z-score is 0.727.

For GGUACCGUCAGUUGUCCUATT against Rnf4, the z-score was -1.86.

Turning to GGGACUUAAGGUUAGACACTT against E330018D03Rik, the z-score was 0.163.

For the sequence GGAUGGACCAUCAGCUUCATT against Olfr1152, the z-score is -2.25 (active).

With CCCAAUCAGCAUUUGCUCUTT against H2-M10.3, the z-score is 0.104.

In the case of GGAAUCGAAACCAAUGUGUTT against Il1rl2, the z-score was -0.471.

GCAGAAGAAGAAGGGUUCCTT against Emx1: the z-score is 3.59 (active).

As to GCUCUAUAGUGACCAAUGUTT against Gcgr, the z-score is -0.072.

Consider GCACUUACUCUUCAACGGGTT against Yae1d1, for which the z-score was 1.87.

Regarding GGAUUUCGGCUUUUUGAACTT against Bcas1, the z-score was 0.531.

For GGUAAUCGUGUAUUCAUAUTT against Dph5, the z-score was -0.327.

On to CCACCAUCGGUUGUUAGUUTT against Actg1, for which the z-score is 1.81.

Take GCACGUGAACACAAACCCGTT against Nup50: the z-score was -1.13.

Regarding GGUGGUCCUGGAUCUUUAUTT against Spon2, the z-score is -0.986.

GGAGCUAACUGUCAAUGGATT against Usp17la: the z-score is 2.8 (active).

For GCGCAUAUUUUAUCAACUCTT against Plcb3, the z-score is 0.38.

Take GGAAGAACUUCAGAAUGCATT against Slirp: the z-score is -0.627.

Consider UCAUUGAGAAAGGAGAAGATT against Cox17, for which the z-score is -0.547.

With GCACUUGACAAGCAACAGUTT against Jup, the z-score was -2.3 (active).

On to GCACAUACAGAGCUCGUCUTT against Zkscan6, for which the z-score was -0.471.

In the case of GGCAUCUUUGGAGACUGGUTT against Sycn, the z-score was 0.598.

As to GGGUUUUAGAAUGAAAUACTT against Emc6, the z-score is 2.35 (active).

For GGAUGAAGAAAACUGGCUUTT against Tsx, the z-score is -0.764.

As to GCUGCACGAUGCAUGGUUUTT against Asic3, the z-score was 1.43.

With GGUUGAUCCAAAAGAUUACTT against Rp2, the z-score is 0.557.

As for GGAUGUCACAUGACAGUUUTT against Tmprss4, the z-score is 0.563.

GGAAGAUGCCAUCUUACACTT against Borcs7: the z-score was 2.5 (active).

On to GGCUUUUGAGAUUGCUAAATT against Mfap3l, for which the z-score was -0.491.
